# Beta cell apopt: beta cell apoptosis inhibition. INS-1E cytokine-induced death, ATP luminescence, 48 h; percent of positive-control rescue, neutral wells zero. protection from apoptosis, % (no concentration beside the values). actives 0.8% (n = 300,000). AID 435005;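 active = Every replicate reaches about 75%, or at least half do and their mean reaches it too, limit read from the data; inconclusive = At least half of replicates reach the limit but their mean does not; inactive = Under half of replicates reach the limit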;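 also: 0% = cytokine-treated negative control wells and 100% = positive control rescue; higher means more ATP so stronger rescue from cytokine killing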
# Calb FLC: C. albicans growth modulation with fluconazole | C. albicans CaCi-2 (fluconazole-resistant clinical isolate) + fluconazole, Alamar Blue growth, 48 h | actives 0.57% (n = 300,000) | growth inhibition, % (test concentration not listed) | AID 1979;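 active = growth inhibition above about 58% in most replicates, limit read from the data, passing the limit was not always enough; inconclusive = exactly half the replicates above a set limit; inactive = most replicates below a set limit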;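 also: all wells also contain fluconazole at 8 µg/ml as a sub-toxic cotreatment; 0% = median of DMSO wells and 100% = median of geldanamycin control wells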
# Shn3 inh set2: reduces Shn3 3'UTR luciferase signal in osteoblasts; Clone20 osteoblast Shn3 3'UTR firefly luciferase, 24 h; inhibition, % at 12.5 µM; actives 0.52% (n = 360,000); AID 588674;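 active = mean inhibition of at least 75% with every replicate also reaching 75%; inconclusive = mean inhibition at least 75% but some replicate below; inactive = mean inhibition below 75%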;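 also: 0% = median of neutral control wells and 100% = pilot-screen positive control compound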
# Jurkat NFkB inh: lowers PMA/ionomycin-induced NF-kB signal in Jurkat cells | PMA/ionomycin-induced NF-kB luciferase reporter, luminescence | inhibition, % at 4 µM | actives 0.53% (n = 330,000) | AID 435003; in the data active = inhibition above about 50%
# 697 NFkB inh: lowers PMA/ionomycin-induced NF-kB signal in 697 B cells; 697 B-cell NF-kB luciferase reporter, 16 h; inhibition, % at 4 µM; actives 0.33% (n = 330,000); in the data active = inhibition above about 35%
# Jurkat NFkB conf: lowers PMA/ionomycin-induced NF-kB signal in Jurkat cells; inhibition, % at 4 µM; actives 27% (n = 2,700); shares compounds with Jurkat NFkB inh; Jurkat NF-kB luciferase, 16 h; AID 435020;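 active = inhibition reaching about 45% at 4 µM in either replicate, limit read from the data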;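 also: plate controls were PMA/ionomycin stimulated DMSO wells for no effect and unstimulated DMSO wells for full effect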
# An asterisk follows results filed as active; ? = inconclusive; . = not tested or not shown. This is a sample that favours compounds with a hit; in the whole collection about 2% have one here.
SMILES,Beta cell apopt,Calb FLC,Shn3 inh set2,Jurkat NFkB inh,697 NFkB inh,Jurkat NFkB conf
O=C(Nc1ccc(S(=O)(=O)N2CCCC2)cc1)c1cnccn1,-3,-21,-7,2,21,.
NC(=O)c1ccsc1NC(=O)c1ccc([N+](=O)[O-])o1,-21,.,29,-29,-7,.
Cn1ncc2c(O/N=C(\N)c3ccc(C(C)(C)C)cc3)ncnc21,110*,-2,5,101*,-192,-18
CC(C)c1ccc(NC(=O)c2csnn2)cc1,2,7,-97,-162,-175,-109
O=C(COC(=O)c1cc([N+](=O)[O-])ccc1NCCO)Nc1cccnc1Cl,1,.,12,-4,15,.
Cc1nnc(NC(=O)c2oc3ccccc3c2C)s1,1,0,-100,-32,-106,.
N#CC1=C(N)Oc2cc(N)ccc2C1c1cccnc1 (stereo unspecified),-5,-1,7,14,-7,.
Cc1ccc(CN2CCC(C(=O)c3ccc(F)cc3)CC2)cc1,.,.,8,.,.,.
CC(=O)Nc1ccc(S(=O)(=O)Nc2cccc3cccnc23)cc1,2,5,-8,7,4,.
Cc1ccc(-c2cc(C(=O)N3CCCCCC3)no2)cc1,4,4,-27,-182,-229,-115
Cc1cccc2c(N)c3c(nc12)CCCC3 (tested in a mixture with another compound),.,.,49,.,.,.
COc1ccc2c(c1)[nH]c1c(N3CCN(Cc4ccc5c(c4)OCO5)CC3)ncnc12,105*,-19,77,52*,-5,58*
O=[N+]([O-])c1ccc(N2CCCCC2)cn1,-7,0,-1,-4,-13,.
Cc1ccc(NC(=O)c2oc3ccccc3c2COC(C)C)cc1S(=O)(=O)N1CCOCC1,5,.,88*,6,-26,.
Cc1ccc(N/N=C(\C#N)C(=N)N2CCCCCC2)cc1,3,27,-22,-185,-148,-90
O=C(Nc1ccccc1)Nc1nnc(CSCc2ccccc2Cl)s1,-2,7,5,-1,-3,.
Cc1ccc(C(=O)/C=C/Nc2ccc([N+](=O)[O-])cc2Br)cc1,-2,2,-85,-165,-187,-41
N#CC1=C(N)N2C(=C(C#N)C1c1ccccc1)Sc1ccccc12 (stereo unspecified),-3,12,.,-32,0,.
O=[N+]([O-])c1ccc(C(=Nc2cccc3ccccc23)N2CCOCC2)cc1,3,100*,13,3,-20,.
O=C(c1cc(COc2cccc(C(F)(F)F)c2)on1)N1CCC(Oc2cccnc2)CC1,26,0,79,4,-71,.
Cc1ccc(C(=O)c2ccc(O)cc2)cc1C,-10,.,-40,-11,-19,.
Cc1ccc(C(=O)c2cc([N+](=O)[O-])ccc2N2CCCCC2)c(C)c1,65,-1,34,66*,-131,55*
O=C(CN1CCCCCC1)Nc1nc2ccccc2s1,.,.,-58,.,.,.
Cc1ccsc1/C=C/c1ccc2ccccc2n1,14,-25,8,-165,-162,-105
Cc1ccc(S(=O)(=O)N2[C@H](c3ccc(Cl)cc3)CC(=O)[C@@H]3CN(S(=O)(=O)c4ccccc4C)[C@H](c4ccc(Cl)cc4)C[C@@H]32)cc1,.,.,64,.,.,.
SMILES,Beta cell apopt,Calb FLC,Shn3 inh set2,Jurkat NFkB inh,697 NFkB inh,Jurkat NFkB conf
Cc1cc(C(=O)NCC(c2ccco2)N(C)C)ccc1[N+](=O)[O-] (stereo unspecified),-1,6,9,17,-11,.
O=C(COC(=O)c1cccc(OC(F)F)c1)Nc1cccc(S(=O)(=O)N2CCCC2)c1,0,.,-14,63*,1,11
COc1ccc(NC(=O)C2CCCN2S(=O)(=O)c2ccc(Cl)cc2)cc1 (stereo unspecified),2,8,12,7,7,.
CC(=O)NC(c1ccc2ccccc2c1)c1ccc2cccnc2c1O (stereo unspecified),.,-4,85*,57*,-12,82*
COc1ccc(NC(=O)C(c2ccccc2)c2ccccc2)cn1,2,?,2,-17,-9,.
O=C1NC(=S)NC1(c1ccccc1)c1ccccc1,.,.,-6,.,.,.
CSc1ccc(/C=C/C(=O)Nc2ccccc2)cc1,1,119*,46,-240,-110,-149
COc1cccc(C(=O)/C=C/Nc2ccc(NC(C)=O)cc2)c1,-2,-13,-56,-48,-54,.
CC1=Nc2cc(C(=O)NCC3CCCO3)ccc2Sc2ccc(Br)cc21 (stereo unspecified),13,4,.,52*,-28,13
CCOC(=O)C1=C(C)NC2=C(C(=O)CC(c3cccs3)C2)C1c1cccs1 (stereo unspecified),7,.,8,60*,-28,5
CCN(CC)CCn1c(=N)n(CC(O)COc2cccc(C)c2)c2ccccc21 (stereo unspecified),24,-23,82,32,-14,.
CN(CC(=O)Nc1ccc(Cl)cc1)C(=O)CNC(=O)c1ccc(Br)o1,.,-8,-2,4,14,.
COc1ccc2nc(NC(=O)c3ccccc3C(=O)O)sc2c1,-6,-8,-26,2,8,.
O=S(=O)(Nc1cccc2ncccc12)c1cccs1,13,95*,94*,80*,-25,64*
O=C(Nc1nc2ccccc2c(=O)s1)c1ccco1,-4,-1,20,64*,31,21
O=C(N/N=C/c1ccc(Cl)cc1)c1cc(-c2cccnc2)nc2ccccc12,20,22,-19,66*,-42,15
Cc1cc(NC(=O)COC(=O)c2ccc(S(=O)(=O)N3CCCc4ccccc43)cc2)no1,1,6,31,51*,-26,39
CC(Nc1ncnc2ccccc12)c1ccccc1 (stereo unspecified),96*,76*,88*,50*,32,63*
COc1ccc(/C=c2/sc3n(c2=O)C(c2ccccc2OC)C2=C(N=3)c3ccccc3CC2)cc1O (stereo unspecified),30,16,10,70*,-15,51*
C=CCn1c(SCc2cc(C(C)=O)ccc2OCC)nc2ccccc2c1=O,6,2,28,58*,7,36
Cc1cnc(NC(=O)c2nn(C)cc2[N+](=O)[O-])s1,.,-3,19,24,21,.
C[C@]12CC[C@@H]3c4cc(O)c(O)cc4CC[C@H]3[C@@H]1CC[C@@H]2O,-3,.,23,52*,-41,40
O=C(C#Cc1ccccc1)Nc1cccc(F)c1,97*,-1,-106,73*,-100,-46
C(=C\c1ccccc1)/CSc1nnc(-c2ccccn2)n1Cc1ccco1,12,-2,-4,50*,-30,7
O=C(NC(=S)Nn1cnc2c(cnn2-c2ccccc2)c1=O)c1ccc(Oc2ccccc2)cc1,-5,-10,-27,-2,-8,.
Cn1nc(-c2ccc(C(=O)Nc3ccc(F)cc3)cc2)c2ccccc2c1=O,.,?,35,-11,13,.
c1ccc(-c2nc(-c3ccc(-c4ccon4)s3)no2)cc1,.,-2,-164,-127,-173,.
Cc1cc(C(=O)N/N=C/c2c(C)[nH]n(-c3ccccc3)c2=O)n[nH]1,-2,0,-14,-7,2,.
